About 7,900 targets were measured; listed, in parts, are those with a hit and a random draw of the rest. About 0.6% of all pairs of compound and target were hits.
Tests used:
Assay in all cases: log2 fold change, soluble protein after heating vs DMSO (PISA); higher = thermal stabilisation; K562 cells, 10 uM, 30 min; active = over 0.2 and 3.5 SD of the protein, either way, in both replicates (recomputed)
[1] = compound: C1=CC=C(C=C1)[C@H](COC2=CC3=C(C=C2)NC(=O)N3)NC(=O)C4=CC=CN(C4=O)CC5=CC(=C(C=C5)F)F
Outline: (§1)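 Aliquots of K562 cells (2×10^6 cells/mL) treated with 10 μM compound for 30 min were heated for 3 min over 48°C-58°C. After pooling and extraction in PBS with 0.5% NP-40 at 4°C, soluble protein from a 21,000xg, 90 min spin was quantified by TMTpro 16plex LC-MS/MS with channel sums equalised. Thermal stability is expressed against control samples, from duplicates, as a log2 fold change.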

[2] = compound: CC1=C(SC2=C1C(=N[C@H](C3=NN=C(N32)C)CC(=O)N)C4=CC=C(C=C4)Cl)C
Outline: as §1

[3] = compound: CC1=C2C(=CC=C1)N=C(N(C2=O)C3=CC=CC=C3C)CN4C=NC5=C(N=CN=C54)N
Outline: as §1

[4] = compound: Cc1sc2c(c1C)C(c1ccc(Cl)cc1)=N[C@@H](CC(=O)OC(C)(C)C)c1nnc(C)n1-2
Outline: as §1

[5] = compound: c1ccc([C@@H]2C[C@H]2NC2CCNCC2)cc1
Outline: as §1

Measured: log2 fold change

LTV1 (UniProt Q96GA3)
Chain of UniProt Q96GA3 (Q96GA3 whole entry, looked up): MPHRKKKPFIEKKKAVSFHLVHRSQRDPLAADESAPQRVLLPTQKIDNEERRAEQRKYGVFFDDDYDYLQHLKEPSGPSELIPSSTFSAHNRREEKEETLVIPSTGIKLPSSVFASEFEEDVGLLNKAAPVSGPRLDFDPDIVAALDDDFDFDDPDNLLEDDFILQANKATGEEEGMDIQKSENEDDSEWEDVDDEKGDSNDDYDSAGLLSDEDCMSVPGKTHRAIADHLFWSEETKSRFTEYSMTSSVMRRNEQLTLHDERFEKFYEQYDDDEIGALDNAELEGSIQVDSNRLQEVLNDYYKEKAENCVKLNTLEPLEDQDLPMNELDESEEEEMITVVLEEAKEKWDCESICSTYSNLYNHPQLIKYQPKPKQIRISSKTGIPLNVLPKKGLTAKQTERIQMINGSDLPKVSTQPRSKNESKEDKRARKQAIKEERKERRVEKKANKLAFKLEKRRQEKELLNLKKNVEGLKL
inactive: [1] -0.02 | [2] -0.137 | [3] -0.033 | [4] 0.17 | [5] 0

LAPTM4B (UniProt Q86VI4)
inactive: [1] -0.12

ILF3 isoform 7 (UniProt Q12906)
Chain of UniProt Q12906 (Q12906 whole entry, looked up): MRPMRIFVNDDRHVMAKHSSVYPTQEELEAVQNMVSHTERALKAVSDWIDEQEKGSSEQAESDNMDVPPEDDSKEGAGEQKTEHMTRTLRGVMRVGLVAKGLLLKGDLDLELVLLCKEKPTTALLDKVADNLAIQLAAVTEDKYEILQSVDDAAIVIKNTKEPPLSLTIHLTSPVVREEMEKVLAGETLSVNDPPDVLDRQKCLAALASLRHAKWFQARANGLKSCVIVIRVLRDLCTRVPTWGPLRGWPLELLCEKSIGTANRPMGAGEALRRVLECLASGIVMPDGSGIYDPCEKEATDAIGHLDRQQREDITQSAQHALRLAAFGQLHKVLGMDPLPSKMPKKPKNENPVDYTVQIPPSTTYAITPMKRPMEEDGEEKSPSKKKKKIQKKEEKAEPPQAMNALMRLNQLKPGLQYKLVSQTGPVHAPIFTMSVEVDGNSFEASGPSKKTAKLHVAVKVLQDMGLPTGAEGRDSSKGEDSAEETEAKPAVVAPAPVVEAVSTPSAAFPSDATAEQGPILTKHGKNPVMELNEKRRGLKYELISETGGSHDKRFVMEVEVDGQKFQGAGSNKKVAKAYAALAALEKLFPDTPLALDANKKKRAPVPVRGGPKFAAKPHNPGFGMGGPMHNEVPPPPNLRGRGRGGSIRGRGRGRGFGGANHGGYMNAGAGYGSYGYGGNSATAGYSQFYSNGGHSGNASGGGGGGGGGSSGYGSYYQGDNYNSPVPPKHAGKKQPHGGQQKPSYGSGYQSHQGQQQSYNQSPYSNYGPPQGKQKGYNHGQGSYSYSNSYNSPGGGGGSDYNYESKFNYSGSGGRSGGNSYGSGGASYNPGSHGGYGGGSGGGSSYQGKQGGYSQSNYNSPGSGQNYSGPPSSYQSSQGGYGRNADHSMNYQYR
inactive: [1] 0.038 | [2] -0.061 | [3] -0.126 | [4] 0.194 | [5] 0.028

IPO9 (UniProt Q96P70)
Chain of UniProt Q96P70 (Q96P70 whole entry, looked up): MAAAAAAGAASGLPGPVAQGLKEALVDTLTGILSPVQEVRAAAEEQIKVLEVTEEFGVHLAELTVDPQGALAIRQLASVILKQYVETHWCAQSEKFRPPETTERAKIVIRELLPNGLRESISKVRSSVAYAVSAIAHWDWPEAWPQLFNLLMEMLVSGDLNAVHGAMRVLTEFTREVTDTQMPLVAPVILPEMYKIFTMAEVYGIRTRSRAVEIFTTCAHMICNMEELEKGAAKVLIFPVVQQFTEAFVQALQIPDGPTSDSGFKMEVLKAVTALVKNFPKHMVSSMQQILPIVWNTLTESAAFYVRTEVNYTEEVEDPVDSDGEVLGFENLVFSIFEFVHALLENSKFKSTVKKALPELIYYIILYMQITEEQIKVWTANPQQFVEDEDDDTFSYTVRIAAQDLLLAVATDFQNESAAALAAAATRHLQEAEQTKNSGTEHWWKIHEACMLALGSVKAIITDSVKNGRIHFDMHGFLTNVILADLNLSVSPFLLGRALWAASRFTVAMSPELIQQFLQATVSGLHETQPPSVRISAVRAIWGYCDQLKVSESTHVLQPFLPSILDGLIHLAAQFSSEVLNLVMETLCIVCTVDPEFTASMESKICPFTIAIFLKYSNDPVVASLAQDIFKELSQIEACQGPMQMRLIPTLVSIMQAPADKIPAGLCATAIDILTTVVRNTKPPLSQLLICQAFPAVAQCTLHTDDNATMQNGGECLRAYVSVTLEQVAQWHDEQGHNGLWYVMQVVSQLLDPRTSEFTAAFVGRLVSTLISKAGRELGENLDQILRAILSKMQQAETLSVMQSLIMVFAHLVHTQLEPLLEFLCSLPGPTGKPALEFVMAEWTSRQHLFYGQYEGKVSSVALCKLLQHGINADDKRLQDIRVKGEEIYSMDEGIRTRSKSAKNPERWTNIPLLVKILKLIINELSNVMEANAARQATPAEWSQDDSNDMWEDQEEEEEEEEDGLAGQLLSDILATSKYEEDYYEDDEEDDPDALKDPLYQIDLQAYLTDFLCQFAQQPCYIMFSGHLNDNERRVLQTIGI
inactive: [1] 0.018 | [2] 0.063 | [3] 0.014 | [4] -0.01 | [5] 0.079

JAK3 (UniProt P52333)
inactive: [1] -0.011 | [2] 0.075 | [3] -0.027 | [4] 0.009 | [5] 0.032

MARCHF3 (UniProt Q86UD3)
Chain of UniProt Q86UD3 (Q86UD3 whole entry, looked up): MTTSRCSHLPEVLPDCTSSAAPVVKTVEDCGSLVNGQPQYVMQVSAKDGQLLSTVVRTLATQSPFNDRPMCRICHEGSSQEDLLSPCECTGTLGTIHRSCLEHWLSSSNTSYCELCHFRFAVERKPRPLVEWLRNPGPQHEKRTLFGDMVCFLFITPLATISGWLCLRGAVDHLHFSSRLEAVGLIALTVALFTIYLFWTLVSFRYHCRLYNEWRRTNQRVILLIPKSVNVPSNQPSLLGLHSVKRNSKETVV
inactive: [1] -0.096

LEMD2 (UniProt Q8NC56)
Chain of UniProt Q8NC56 (Q8NC56 whole entry, looked up): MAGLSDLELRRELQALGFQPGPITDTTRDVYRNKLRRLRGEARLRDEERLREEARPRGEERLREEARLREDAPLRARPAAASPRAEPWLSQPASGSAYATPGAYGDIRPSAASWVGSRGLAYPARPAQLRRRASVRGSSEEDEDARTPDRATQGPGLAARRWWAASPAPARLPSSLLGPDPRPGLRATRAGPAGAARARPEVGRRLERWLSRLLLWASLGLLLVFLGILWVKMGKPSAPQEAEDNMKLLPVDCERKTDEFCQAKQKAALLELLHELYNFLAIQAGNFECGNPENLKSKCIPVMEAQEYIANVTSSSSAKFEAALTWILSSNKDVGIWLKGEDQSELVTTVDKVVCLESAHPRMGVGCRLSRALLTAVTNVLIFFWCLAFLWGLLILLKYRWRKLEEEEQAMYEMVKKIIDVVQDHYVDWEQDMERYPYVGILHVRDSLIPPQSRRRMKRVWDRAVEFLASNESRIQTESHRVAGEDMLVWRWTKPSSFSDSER
inactive: [1] -0.031 | [2] 0.136 | [3] 0.114 | [4] -0.017 | [5] 0.005

IRF3 (UniProt Q14653)
Chain of UniProt Q14653 (Q14653 whole entry, looked up): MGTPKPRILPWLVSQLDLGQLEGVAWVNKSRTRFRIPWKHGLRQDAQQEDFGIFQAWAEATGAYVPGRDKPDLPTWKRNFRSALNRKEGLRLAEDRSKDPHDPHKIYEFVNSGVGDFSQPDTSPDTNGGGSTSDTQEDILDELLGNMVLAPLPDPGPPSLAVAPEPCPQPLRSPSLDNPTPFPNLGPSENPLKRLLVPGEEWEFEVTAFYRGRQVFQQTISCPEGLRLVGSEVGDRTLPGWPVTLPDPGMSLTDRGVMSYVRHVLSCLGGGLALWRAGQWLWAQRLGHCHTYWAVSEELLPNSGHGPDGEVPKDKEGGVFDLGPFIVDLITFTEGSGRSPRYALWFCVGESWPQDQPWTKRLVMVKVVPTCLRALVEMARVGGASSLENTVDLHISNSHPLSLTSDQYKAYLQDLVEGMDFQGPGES
inactive: [1] -0.049 | [2] 0.123 | [3] 0.015 | [4] -0.007 | [5] -0.01

LUC7L2 (UniProt Q9Y383)
Chain of UniProt Q9Y383 (Q9Y383 whole entry, looked up): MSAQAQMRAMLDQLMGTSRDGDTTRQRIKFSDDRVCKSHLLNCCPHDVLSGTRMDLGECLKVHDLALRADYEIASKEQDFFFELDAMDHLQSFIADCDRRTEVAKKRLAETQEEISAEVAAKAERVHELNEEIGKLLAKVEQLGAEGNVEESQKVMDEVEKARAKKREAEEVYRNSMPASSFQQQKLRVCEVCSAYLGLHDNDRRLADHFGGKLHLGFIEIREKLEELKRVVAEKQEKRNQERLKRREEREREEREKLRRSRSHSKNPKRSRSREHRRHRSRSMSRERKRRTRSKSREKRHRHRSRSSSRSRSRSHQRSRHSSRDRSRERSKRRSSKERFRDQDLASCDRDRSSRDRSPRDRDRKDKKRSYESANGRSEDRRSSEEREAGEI
inactive: [1] 0.023 | [2] -0.044 | [3] 0.036 | [4] 0.006 | [5] 0.014

IPP (UniProt Q9Y573)
Chain of UniProt Q9Y573 (Q9Y573 whole entry, looked up): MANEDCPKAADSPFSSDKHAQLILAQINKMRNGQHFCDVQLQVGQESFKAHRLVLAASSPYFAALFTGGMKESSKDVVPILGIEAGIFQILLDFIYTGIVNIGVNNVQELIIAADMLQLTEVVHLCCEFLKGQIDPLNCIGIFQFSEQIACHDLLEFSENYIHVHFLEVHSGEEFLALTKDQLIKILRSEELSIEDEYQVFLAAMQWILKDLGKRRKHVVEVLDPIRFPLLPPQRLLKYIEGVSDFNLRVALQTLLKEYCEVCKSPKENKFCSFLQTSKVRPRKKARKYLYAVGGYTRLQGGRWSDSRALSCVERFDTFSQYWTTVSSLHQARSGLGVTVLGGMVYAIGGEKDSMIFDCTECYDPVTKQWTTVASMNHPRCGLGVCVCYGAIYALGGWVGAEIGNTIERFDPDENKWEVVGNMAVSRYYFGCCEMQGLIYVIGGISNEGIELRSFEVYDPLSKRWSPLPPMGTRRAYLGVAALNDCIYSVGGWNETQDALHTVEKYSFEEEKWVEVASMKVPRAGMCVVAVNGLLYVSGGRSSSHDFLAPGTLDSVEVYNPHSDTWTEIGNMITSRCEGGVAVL
inactive: [1] 0.065

MEAK7 (UniProt Q6P9B6)
Chain of UniProt Q6P9B6 (Q6P9B6 whole entry, looked up): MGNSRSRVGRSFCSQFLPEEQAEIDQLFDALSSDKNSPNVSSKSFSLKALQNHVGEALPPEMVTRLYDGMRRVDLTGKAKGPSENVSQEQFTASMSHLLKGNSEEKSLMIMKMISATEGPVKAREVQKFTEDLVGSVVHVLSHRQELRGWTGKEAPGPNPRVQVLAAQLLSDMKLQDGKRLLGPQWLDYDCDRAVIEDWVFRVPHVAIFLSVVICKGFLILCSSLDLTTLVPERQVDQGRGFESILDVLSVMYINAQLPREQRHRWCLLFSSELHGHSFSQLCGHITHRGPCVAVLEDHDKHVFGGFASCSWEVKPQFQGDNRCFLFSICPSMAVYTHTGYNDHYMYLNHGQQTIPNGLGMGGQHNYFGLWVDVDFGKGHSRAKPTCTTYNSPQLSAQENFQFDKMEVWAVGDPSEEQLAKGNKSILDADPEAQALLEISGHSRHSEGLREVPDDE
inactive: [1] -0.009 | [2] 0.051 | [3] 0.042 | [4] -0.009 | [5] -0.048

From the supplement of paper PMC10849652
